# “And” between values parts separate entries of the source, which are not always exact repeats. Equal entries are not always repeated. Records with an inconclusive call do not appear. The source made the active and inactive calls.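 How the source made its calls, unless noted: active means normalized viability below 100% at a tested concentration; inactive means the rest.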
# Legend:
# [1] = JHH-DIPG-1 glioma cell viability, MIPE5.0 library, CellTiter-Glo luminescence, qHTS (AID 1347067; cut-off not given, nearly all actives have AC50 up to about 26 µM;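 further: cells exposed to compound for 48 hours before readout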); conditions: JHH-DIPG-1 glioma viability, CellTiter-Glo ATP luminescence
# [2] = kinase inhibitors against Plasmodium liver-stage infection, cell-based, known kinase inhibitor set, luminescence, hepatoma host viability (AID 624392; call rule not given here;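 further: infected cells incubated roughly two days before readout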); conditions: Plasmodium liver stage in hepatoma cells, luciferase luminescence, concentration not given here; liver cell % of control: measured here: host liver cell viability; parasite % of control: stronger effect = lower value
# [3] = viability loss in pontine glioma line – cell-based, SU-DIPG-XXV, MIPE5.0, CellTiter-Glo, qHTS, dose response (AID 1347065; cut-off not given, nearly all actives have AC50 up to about 26 µM;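 further: cells exposed to compound for 48 hours before ATP readout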); conditions: CellTiter-Glo ATP luminescence
# [4] = sensitizers of A549 cells to miR-34 induction, primary screen, imaging, A549 dox-inducible miR-34, nuclei and caspase counts (AID 1347080;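 active means compounds whose cell count with miR-34 switched on is under 0.7 times the count with it off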); conditions: A549 miR-34 inducible, Hoechst nuclei count, 48 h
# [5] = modifiers of HSF1 nuclear foci, imaging, Selleck Cancer Library (AID 1347162; in the data active means plate-normalised HSF1 focus index below about 0.46); conditions: human cells, at 10 µM; SSMD: measured here: HSF1 foci SSMD mean; cell count: measured here: cell number; plate-normalised HSF1 focus index: stronger effect = lower value
# [6] = survival rescue of mitochondrial mutant cells in low glucose, primary screen, MELAS cybrids, Rieske KO mouse fibroblasts, CellTiter-Glo (AID 1508586;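 active means mean z-score across replicates of 1.96 or higher in either the MELAS or the Rieske mutant cell line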;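 further: z relative to plate mean and SD of compound and empty wells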)
# [7] = ovarian cancer cell viability with rucaparib, profiling panel, oncology-focused library, rucaparib conditional (AID 1508598); conditions: patient-derived ovarian cancer cells, CellTiter-Glo viability, 144 h, stronger effect = lower value
# [8] = SU-DIPG-XXV glioma cell viability, MIPE5.0 library, qHTS (AID 1347068; cut-off not given, nearly all actives have IC50 up to about 30 µM)
smiles,measurement,setting,value
Cc1cccc(/C=N/Nc2cc(N3CCOCC3)nc(OCCc3ccccn3)n2)c1,outcome,[1],inactive
S=C(NCc1ccc2c(c1)OCO2)N1CCN(c2ncnc3c2oc2ccccc23)CC1,liver cell % of control,[2],79.8% and 74.8% and 83.5%
same,parasite % of control,[2],3.34% (inactive) and 4.31% (inactive) and 22.8% (inactive)
same,AC50,[3],18.6 µM (active)
same,fold change,"[4]; stronger effect = lower value, cell number ratio, induced over uninduced",0.868 (inactive)
same,fold change,[4]; measured here: relative caspase fold change +Dox/-Dox,1.07
same,cell count,"[4]; measured here: total cells with miR-34 induction, stronger effect = lower value",3980
same,cell count,[4]; measured here: total cells without miR-34 induction,4580
same,SSMD,[5],2.08
same,cell count,[5],7510
same,plate-normalised HSF1 focus index,[5],1.08 (inactive)
same,z-score,"[6]; MELAS cybrid survival, CellTiter-Glo 48 h, stronger effect = higher value",-0.551 (inactive)
same,z-score,"[6]; Rieske KO mouse fibroblast survival, CellTiter-Glo 72 h",0.864
same,viability,"[7]; at 0.000305 µM, OCI-C5x cells, with rucaparib 10 µM, 100% = cells with rucaparib alone",112% (inactive)
same,viability,"[7]; at 0.000305 µM, OCI-C5x cells, without rucaparib",101% (inactive)
same,viability,"[7]; at 0.000305 µM, OCI-P5x cells, with rucaparib 20 µM, 100% = cells with rucaparib alone",89.7% (active)
same,viability,"[7]; at 0.000305 µM, OCI-P5x cells, without rucaparib",92.1% (active)
same,viability,"[7]; at 0.00122 µM, OCI-C5x cells, with rucaparib 10 µM, 100% = cells with rucaparib alone",117% (inactive)
same,viability,"[7]; at 0.00122 µM, OCI-C5x cells, without rucaparib",100% (inactive)
same,viability,"[7]; at 0.00122 µM, OCI-P5x cells, with rucaparib 20 µM, 100% = cells with rucaparib alone",96.6% (active)
same,viability,"[7]; at 0.00122 µM, OCI-P5x cells, without rucaparib",98.2% (active)
same,viability,"[7]; at 0.00488 µM, OCI-C5x cells, with rucaparib 10 µM, 100% = cells with rucaparib alone",109% (inactive)
same,viability,"[7]; at 0.00488 µM, OCI-C5x cells, without rucaparib",104% (inactive)
same,viability,"[7]; at 0.00488 µM, OCI-P5x cells, with rucaparib 20 µM, 100% = cells with rucaparib alone",97.2% (active)
same,viability,"[7]; at 0.00488 µM, OCI-P5x cells, without rucaparib",95.2% (active)
same,viability,"[7]; at 0.0195 µM, OCI-C5x cells, with rucaparib 10 µM, 100% = cells with rucaparib alone",105% (inactive)
same,viability,"[7]; at 0.0195 µM, OCI-C5x cells, without rucaparib",98.9% (active)
same,viability,"[7]; at 0.0195 µM, OCI-P5x cells, with rucaparib 20 µM, 100% = cells with rucaparib alone",109% (inactive)
same,viability,"[7]; at 0.0195 µM, OCI-P5x cells, without rucaparib",105% (inactive)
same,viability,"[7]; at 0.0781 µM, OCI-C5x cells, with rucaparib 10 µM, 100% = cells with rucaparib alone",115% (inactive)
same,viability,"[7]; at 0.0781 µM, OCI-C5x cells, without rucaparib",111% (inactive)
same,viability,"[7]; at 0.0781 µM, OCI-P5x cells, with rucaparib 20 µM, 100% = cells with rucaparib alone",110% (inactive)
same,viability,"[7]; at 0.0781 µM, OCI-P5x cells, without rucaparib",101% (inactive)
same,viability,"[7]; at 0.313 µM, OCI-C5x cells, with rucaparib 10 µM, 100% = cells with rucaparib alone",110% (inactive)
same,viability,"[7]; at 0.313 µM, OCI-C5x cells, without rucaparib",111% (inactive)
same,viability,"[7]; at 0.313 µM, OCI-P5x cells, with rucaparib 20 µM, 100% = cells with rucaparib alone",105% (inactive)
same,viability,"[7]; at 0.313 µM, OCI-P5x cells, without rucaparib",104% (inactive)
same,viability,"[7]; at 1.25 µM, OCI-C5x cells, with rucaparib 10 µM, 100% = cells with rucaparib alone",118% (inactive)
same,viability,"[7]; at 1.25 µM, OCI-C5x cells, without rucaparib",107% (inactive)
same,viability,"[7]; at 1.25 µM, OCI-P5x cells, with rucaparib 20 µM, 100% = cells with rucaparib alone",103% (inactive)
same,viability,"[7]; at 1.25 µM, OCI-P5x cells, without rucaparib",103% (inactive)
same,viability,"[7]; at 5 µM, OCI-C5x cells, with rucaparib 10 µM, 100% = cells with rucaparib alone",128% (inactive)
same,viability,"[7]; at 5 µM, OCI-C5x cells, without rucaparib",129% (inactive)
same,viability,"[7]; at 5 µM, OCI-P5x cells, with rucaparib 20 µM, 100% = cells with rucaparib alone",101% (inactive)
same,viability,"[7]; at 5 µM, OCI-P5x cells, without rucaparib",101% (inactive)
OCCC#Cc1nc(-c2ccc(F)cc2)c(-c2ccncc2)n1CCCc1ccccc1,liver cell % of control,[2],306% and 93.3% and 95.7%
same,parasite % of control,[2],3.85% (inactive) and 44.3% (inactive) and 36.9% (inactive)
same,AC50,[1],26.3 µM (active)
same,outcome,[8],inactive
